A selection: hits, their analogues and other compounds. The true share with any hit is near 7.2%.
ALR inh = inhibitors of human ALR sulfhydryl oxidase, primary screen, biochemical, H2O2 detection, HRP-luminol luminescence, single point | inhibition, % (concentration not given with the values) | FAD-linked sulfhydryl oxidase ALR (Homo sapiens), P55789 | purified ALR, DTT oxidation | AID 485317, 2010 | 3.8% of 290,000 active;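 active = mean replicate inhibition above about 79%, with every replicate also reaching it, limit read from the data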
Target sequence (P55789 whole entry, looked up): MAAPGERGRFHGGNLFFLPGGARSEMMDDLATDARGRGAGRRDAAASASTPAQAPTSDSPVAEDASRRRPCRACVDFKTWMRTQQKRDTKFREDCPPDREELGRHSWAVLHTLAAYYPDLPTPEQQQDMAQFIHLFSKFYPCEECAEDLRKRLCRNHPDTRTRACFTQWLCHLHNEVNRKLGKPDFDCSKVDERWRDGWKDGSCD
SUMO Mot1 rescue = yeast Mot1-301 growth rescue at high temperature, primary screen, SUMOylation pathway inhibitor project, S. cerevisiae, ATP luminescence, 38.5C; S. cerevisiae Mot1-301 growth rescue; percent above DMSO median, 100 means doubled; 1% of 320,000 active; growth rescue, % at 18.8 µM;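 active = every valid replicate shows activation above 250% relative to neutral control wells; inactive = the rest, any valid replicate at or below 250%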
VLA-4 inh = inhibition in human VLA-4 binding assay, primary screen, VLA-4 allosteric modulator project, MLPCN library, flow cytometry, VLA-4 expressing cells; Integrin alpha-4 (Homo sapiens), P13612; ligand binding flow cytometry; inhibition, % (about 7 µM as worked out from the volumes in the protocol); 0.2% of 330,000 active; AID 2557, 2010; in the data active = inhibition above about 50%
Bfl-1 A1 inh = caspase 3/7 activation in MEF A1-2A-BIM cells, primary screen, A1 inhibitor project, cell-based, luminescence, HTS; Caspase-Glo 3/7 luminescence, 3 h; percent of clofoctol response, vehicle zero; caspase activation, % (no concentration beside the values); 0.066% of 330,000 active; AID 2462, 2010;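 active = over half of replicate activation scores above 10%, or exactly half above 10 with the replicate mean above 10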
Efflux pump inh = inhibitors of Candida efflux pumps in yeast, primary screen, S. cerevisiae, Nile Red, multiplex. S. cerevisiae Candida pump triplex. inhibition, % at 10 µM. 0.44% of 330,000 active. AID 485275, 2010;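 active = plate passing quality check with inhibition over a set limit, or well fluorescence over plate mean plus 4 SD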;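 also: Nile Red retained in pooled yeast measured as flow cytometry median fluorescence; higher means more Nile Red kept so more efflux inhibition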
AHR activator = AHR activators, primary screen, cell-based, luminescence, luciferase reporter, human; AHR-responsive luciferase reporter cells; activation, % at 5 µM; 2.5% of 320,000 active; AID 2796, 2010; in the data active = activation above about 47%
Numbers stand for hits; - = inactive; ? = inconclusive; . = no result given.

SMILES	ALR inh	SUMO Mot1 rescue	VLA-4 inh	Bfl-1 A1 inh	Efflux pump inh	AHR activator
COC(=O)[C@@H](NC(=O)c1ccc2c(c1)S(=O)(=O)c1ccccc1C2=O)C(C)C	.	-	-	-	-	-
Cc1cccc(NS(=O)(=O)c2ccc(C(=O)N3CCN(c4ccccc4O)CC3)cc2)c1C	-	-	-	-	-	-
CCNc1nc(NCC)nc(N/N=C/c2cc(OC)c(OC)c(OC)c2)n1	-	-	-	-	-	-
Cc1ccc2nc(SC(C(=O)Nc3ccc(F)cc3)c3ccccc3)[nH]c2c1 (stereo not drawn)	-	-	-	-	-	79
COc1ccc(C)cc1NC(=O)CCN1CCN(c2ccccc2)CC1	95	-	-	-	-	-
COc1ccc(CCNc2cc(C)nc3c(-c4ccc(Cl)cc4)cnn23)cc1OC	-	-	-	-	-	69
Cc1ccccc1NS(=O)(=O)c1ccc2c3c(cccc13)C(=O)N2C	-	351	-	-	-	-
O=C(COC(=O)CSCC(=O)N1CCCCC1)Nc1ccc(Cl)cc1	88.9	338.1	-	-	-	-
Cc1ccc(NCC(O)C(O)C(O)CO)c(N=Nc2ccccc2)c1C (stereo not drawn)	99	-	-	-	-	-
Cc1ccc(-n2c(-c3cnccn3)n[nH]c2=S)cc1	88	.	-	-	-	-
COc1ccccc1N1CC(C(=O)NCC2COc3ccccc3O2)CC1=O (stereo not drawn)	-	-	-	-	-	-
Cc1ccnc(NS(=O)(=O)c2ccc(NC(=O)c3ccccc3F)cc2)n1	-	-	-	-	-	58.1
O=C(CCS(=O)(=O)c1ccccc1)N(CCCN1CCOCC1)c1nc2ccccc2s1	98	-	-	-	-	-
CCN(CC)CCCNC(=O)c1cc2c(-c3cccc(OC)c3)nn(C)c2s1	-	-	-	-	-	-
Cc1ccc(/C(O)=C2/C(=O)C(=O)OC2c2ccc(Cl)cc2)cc1 (stereo not drawn)	92	-	-	-	-	-
O=S(=O)(Nc1ccc(Br)cc1)N1CCOCC1	-	-	-	-	-	-
CC(=O)c1cc(NC(=O)c2cccc(C(F)(F)F)c2)c(=O)oc1C	?	-	-	-	-	-
C/C(=N\NC(=O)c1c(C)nc2ccccn12)c1cccc([N+](=O)[O-])c1	-	-	-	-	-	-
Cc1cc(NC(=O)/C=C/c2cccc(F)c2)n(-c2nc3ccccc3[nH]2)n1	-	-	-	-	-	74
CCNc1nc(NCC)nc(N/N=C/c2ccc(N(C)C)cc2)n1	99	-	-	-	-	-
CN(CC(=O)Nc1ccc(F)c(F)c1F)C(=O)C1CCCO1 (stereo not drawn)	-	-	-	-	-	-
CC[N+]1(C)CC2CCC(C)(C1)C2(C)C (stereo not drawn)	.	-	.	.	.	.
CO/N=C\c1cc(C(=O)c2ccc(Cl)cc2Cl)cn1C	-	-	-	-	-	-
O=C(O)C1CC1C(=O)N1CCN(c2ccc(Cl)c(Cl)c2)CC1 (stereo not drawn)	-	-	-	-	-	-
CC(C)Sc1nc2ccccc2n2cnnc12	99	-	-	-	-	-
SMILES	ALR inh	SUMO Mot1 rescue	VLA-4 inh	Bfl-1 A1 inh	Efflux pump inh	AHR activator
COc1cc(OC)nc(NC(=O)CN2CCN(c3ccc(F)cc3)CC2)n1	98.5	-	-	-	-	-
COc1cc2c(cc1OC)CN(c1ccc([N+](=O)[O-])cc1Cl)CC2	.	-	-	-	-	-
Cc1ccn2c(NC3CCCC3)c(-c3ccccn3)nc2c1	97.8	.	-	-	-	77.1
CC(C)n1cnc2c(NCc3ccccc3)cc(N[C@H](C)CO)cc21	-	-	-	-	-	-
COc1cccc(CN(C)C(=S)Nc2ccc(C)c(C)c2)c1	-	-	-	-	-	-
COc1ccc(C(C[N+](=O)[O-])c2c(C)[nH]n(-c3ccccc3)c2=O)cc1 (stereo not drawn)	-	-	-	-	-	-
O=C(c1cccs1)N1CCN(c2ccc(Cl)cc2)CC1	96.4	-	-	-	-	-
Cc1ccc(NC(=O)OCc2cccs2)cc1	-	-	56.7	-	-	-
